# Measurements published in PubChem BioAssay (NCI).
# Where “and” joins values, the source holds several entries; their conditions need not be identical. Identical values can stand only once. This is part of a sample that, as a whole, favours compounds with a hit. Of some 83,000 tested, about 20% had one in any assay.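 Compound tested at a single concentration for 48 hours in 96-well plates; a percent growth value below 10 was scored as active.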 Calls of active or inactive are those of the source.
# Experiments:
# Experiment in all cases: NCI-60 one-dose screen, 48 h (100 = growth as untreated, 0 = no growth, -100 = all killed)
# Settings in all cases: 10 µM unless noted
# HCT-15 colon = test system: HCT-15 colon
# HT29 colon = test system: HT29 colon
# SNB-19 CNS = test system: SNB-19 CNS
# U251 CNS = test system: U251 CNS
# PC-3 prostate = test system: PC-3 prostate
# SK-MEL-5 melanoma = test system: SK-MEL-5 melanoma
# UACC-62 melanoma = test system: UACC-62 melanoma
# LOX IMVI melanoma = test system: LOX IMVI melanoma
# SK-MEL-28 melanoma = test system: SK-MEL-28 melanoma
# SK-MEL-2 melanoma = test system: SK-MEL-2 melanoma
# EKVX NSCLC = test system: EKVX NSCLC
# SN12C renal = test system: SN12C renal
# UO-31 renal = test system: UO-31 renal
# TK-10 renal = test system: TK-10 renal
# ACHN renal = test system: ACHN renal
# CAKI-1 renal = test system: CAKI-1 renal
# A498 renal = test system: A498 renal
# CCRF-CEM leukemia = test system: CCRF-CEM leukemia
# SNB-75 CNS = test system: SNB-75 CNS
# MOLT-4 leukemia = test system: MOLT-4 leukemia
Compound,growth (HCT-15 colon),growth (HT29 colon),growth (SNB-19 CNS),growth (U251 CNS),growth (PC-3 prostate),growth (SK-MEL-5 melanoma),growth (UACC-62 melanoma),growth (LOX IMVI melanoma),growth (SK-MEL-28 melanoma),growth (SK-MEL-2 melanoma),growth (EKVX NSCLC),growth (SN12C renal),growth (UO-31 renal),growth (TK-10 renal),growth (ACHN renal),growth (CAKI-1 renal),growth (A498 renal),growth (CCRF-CEM leukemia),growth (SNB-75 CNS),growth (MOLT-4 leukemia)
O=[N+]([O-])c1ccc(Oc2ccccc2)cc1,123% (inactive) and 104% (inactive),113% (inactive) and 103% (inactive),97% (inactive) and 114% (inactive),102% (inactive) and 105% (inactive),81.9% (inactive) and 88.4% (inactive),109% (inactive) and 108% (inactive),107% (inactive) and 106% (inactive),95.3% (inactive) and 99.3% (inactive),108% (inactive),112% (inactive) and 117% (inactive),100% (inactive) and 122% (inactive),120% (inactive) and 116% (inactive),80.1% (inactive) and 87.6% (inactive),97.9% (inactive) and 103% (inactive),106% (inactive) and 105% (inactive),93.4% (inactive) and 126% (inactive),106% (inactive) and 96.9% (inactive),-24% (active) and 92.5% (inactive),,
COc1ccc(Cn2c(NCCN=C(N)N)nc(=O)n(Cc3ccc(F)cc3)c2=O)cc1,103% (inactive) and 106% (inactive),101% (inactive) and 100% (inactive),,81.7% (inactive),83% (inactive) and 87.1% (inactive),98.7% (inactive) and 99.9% (inactive),112% (inactive) and 98.4% (inactive),96.2% (inactive),103% (inactive) and 97.9% (inactive),101% (inactive),,,,103% (inactive) and 104% (inactive),,,,93.1% (inactive) and 87.4% (inactive),55.1% (inactive) and 22.7% (inactive),84.6% (inactive) and 88.4% (inactive)
NC(=S)NN=C1CCC(C2CCCCC2)CC1 (stereo not given),61.9% (inactive) and 66.1% (inactive),,96% (inactive) and 102% (inactive),93.7% (inactive) and 95.1% (inactive),89% (inactive) and 74.1% (inactive),87.3% (inactive) and 87.8% (inactive),79.6% (inactive) and 88.3% (inactive),99.8% (inactive),91.5% (inactive) and 110% (inactive),96% (inactive) and 90.2% (inactive),78.9% (inactive) and 82.6% (inactive),82.3% (inactive) and 82.5% (inactive),69.3% (inactive) and 45.9% (inactive),113% (inactive) and 104% (inactive),100% (inactive) and 98.8% (inactive),81.9% (inactive) and 96.2% (inactive),88.2% (inactive),81.1% (inactive) and 92% (inactive),76.4% (inactive) and 92.8% (inactive),81.4% (inactive) and 73.3% (inactive)
NC(=O)C1CC2C=CC1C2 (stereo not given),107% (inactive) and 106% (inactive),107% (inactive) and 114% (inactive),,98.7% (inactive) and 99.8% (inactive),100% (inactive) and 98.4% (inactive),99.9% (inactive) and 109% (inactive),102% (inactive) and 94.3% (inactive),90.1% (inactive) and 94.2% (inactive),104% (inactive) and 101% (inactive),98.6% (inactive) and 112% (inactive),102% (inactive) and 94.7% (inactive),,,120% (inactive) and 117% (inactive),101% (inactive) and 95.3% (inactive),76.1% (inactive) and 69.2% (inactive),112% (inactive) and 89.4% (inactive),118% (inactive) and 96.2% (inactive),87% (inactive) and 93.8% (inactive),103% (inactive) and 102% (inactive)
O=C1OC(Oc2ccc(Br)cc2)(c2ccccc2)c2ccccc21 (stereo not given),69.6% (inactive) and 58.6% (inactive),,88.8% (inactive) and 102% (inactive),78.9% (inactive) and 58.5% (inactive),80.7% (inactive) and 63.6% (inactive),97.3% (inactive),73.8% (inactive) and 83.9% (inactive),77.5% (inactive) and 83.2% (inactive),101% (inactive) and 120% (inactive),74.2% (inactive) and 73.2% (inactive),96.4% (inactive) and 82.2% (inactive),,72.4% (inactive) and 89.3% (inactive),89.4% (inactive) and 86.2% (inactive),,17.9% (inactive) and 0.588% (active),80.1% (inactive) and 93.7% (inactive),70.1% (inactive) and 46.1% (inactive),61.2% (inactive) and 77.1% (inactive),77.4% (inactive)
O=C1c2ccccc2-c2c1c1ccccc1c(=O)n2CCO,,,,,,,-21.8% [100 µM] (active) and -78.7% [100 µM] (active),,,,,,,41.8% [100 µM] (inactive) and 3.35% [100 µM] (active),,,,,,
CCNC(=O)Nc1ccc(-c2nc3c(c(N4CCOC[C@@H]4C)n2)CCN(C2COC2)C3)cc1,60.3% (inactive) and 15.9% (inactive),,59.2% (inactive) and 15.7% (inactive),55.9% (inactive) and 7.52% (active),26.6% (inactive) and 12.6% (inactive),22.4% (inactive) and -26.4% (active),9.26% (active) and -20.5% (active),33.9% (inactive) and 1.39% (active),,41.7% (inactive),46.8% (inactive) and 17.4% (inactive),36.1% (inactive) and 14.7% (inactive),21.8% (inactive) and -6.18% (active),44.4% (inactive) and -22.3% (active),,67.1% (inactive) and 0.578% (active),-24.1% (active) and -36.2% (active),52.8% (inactive) and 12.2% (inactive),22.9% (inactive) and -33.2% (active),52.2% (inactive) and 8.79% (active)
CC1=CCC2CC1C2(C)C (stereo not given),99.5% (inactive) and 94% (inactive),,95.8% (inactive) and 101% (inactive),97.4% (inactive) and 92% (inactive),101% (inactive) and 89.5% (inactive),102% (inactive) and 87.7% (inactive),97% (inactive) and 93.6% (inactive),93.4% (inactive) and 88.6% (inactive),,88.2% (inactive) and 108% (inactive),91.7% (inactive) and 83.2% (inactive),103% (inactive) and 94.4% (inactive),,113% (inactive) and 119% (inactive),102% (inactive) and 96.1% (inactive),76.2% (inactive) and 82.8% (inactive),103% (inactive) and 81% (inactive),121% (inactive) and 114% (inactive),102% (inactive) and 90.3% (inactive),96.1% (inactive) and 96% (inactive)
COC(=O)[C@H]1CCCN1C(=O)C1CCCN1C(=O)[C@@H](Cc1ccccc1)NC(=S)Nc1cc(C(F)(F)F)cc(C(F)(F)F)c1 (stereo not given in full),95.8% (inactive) and 75.5% (inactive),,92.1% (inactive) and 86.7% (inactive),98.8% (inactive) and 77% (inactive),101% (inactive) and 53.3% (inactive),100% (inactive) and 88.2% (inactive),94.7% (inactive) and 90.3% (inactive),103% (inactive) and 88.1% (inactive),109% (inactive) and 99.4% (inactive),109% (inactive) and 103% (inactive),,96.1% (inactive) and 84% (inactive),94.6% (inactive) and 59.1% (inactive),114% (inactive) and 90% (inactive),98.4% (inactive) and 85.6% (inactive),89.2% (inactive),96.6% (inactive) and 81.4% (inactive),106% (inactive) and 72.2% (inactive),85.4% (inactive) and 73.3% (inactive),91.3% (inactive) and 42.9% (inactive)
O=C(Nc1cccc(-n2ccc3c(NC(=O)c4ccccc4)nccc32)c1)c1ccc(Cl)c(C(F)(F)F)c1,-15.1% (active) and 34.3% (inactive),,,43.4% (inactive),-30.6% (active) and 51.1% (inactive),-92.4% (active) and 57.4% (inactive),5.48% (active) and 54.1% (inactive),-80.3% (active) and 18.4% (inactive),,,38% (inactive) and 87.3% (inactive),-40% (active) and 64.5% (inactive),7.05% (active) and 75.7% (inactive),93.1% (inactive),13% (inactive) and 53.5% (inactive),-66.7% (active) and 42.8% (inactive),,-25.3% (active) and 40.3% (inactive),16% (inactive) and 84.4% (inactive),-4.82% (active) and 10.3% (inactive)
CC(C)=CC(O)C/C(C)=C/CC/C(C)=C/CCC1(C)C(CCCO)/C(=C(/C)C=O)CCC1(C)O (stereo not given),,,,,,,-21.5% [100 µM] (active) and 2.9% [100 µM] (active),,,,,,,49.7% [100 µM] (inactive) and 9.22% [100 µM] (active),,,,,,
